Source: PubChem BioAssay (NCATS)
Records with an inconclusive call do not appear. A number with no mark means an inactive call. Calls come from the whole dose curve; as a rule, active = well fitted curve in the direction sought with a large enough effect; inconclusive = small, poorly fitted or top-dose-only effect, or another doubt; inactive = no such curve, though single readings can be large; an effect the other way counts as inactive or inconclusive.

Each compound was assayed against Aldehyde dehydrogenase, mitochondrial (Homo sapiens) (UniProt P05091) (assay: qHTS for Inhibitors of the Aldehyde Dehydrogenase Family (ALDH2) Primary screen (AID 2061308;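 note: plate controls were vehicle for no effect and reference inhibitor for full effect; nearly all actives have a fitted effect of over 55% in size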)). Conditions: ALDH2 enzyme inhibition qHTS, 1536-well; series mostly up to 56 µM; activity change, negative = inhibition: at the top concentration.

Point of comparison: `CCCCNC(=S)NCCCN(Cc1ccc(Cl)c(Cl)c1)c1ccc(Br)cn1`, “activity change, negative = inhibition” value 12.3%. Against it:
- O=C(NCCc1ccc2c(c1)OCO2)c1cc2sccc2n1Cc1ccccc1 — lower, -22.5%
- O=C1c2ccccc2C(=O)N1c1ccccc1O — lower, -7.64%
- Cc1cnc(-c2ccccc2C2CC2)nc1NCc1ccc(-c2cccnc2)cc1 — higher, 75.6%
- O=C(OCC#CCSc1nnc(-c2cccc3ccccc23)o1)c1cccc(C(F)(F)F)c1 — lower, -10.2%
- Cc1ccc(NS(=O)(=O)c2ccc3c(c2)CCC(=O)N3)cc1Cl — lower, 8.79%
- COc1ccc(CNc2nc(-c3ccccc3C(F)(F)F)nc3ccccc23)cc1 — lower, -15.2%

What follows are compounds tested against Retinaldehyde dehydrogenase 3 (Homo sapiens) (UniProt P47895) (assay: qHTS for Inhibitors of the Aldehyde Dehydrogenase Family (ALDH1A3) Primary screen (AID 2061315;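 note: plate controls were DMSO vehicle for no effect and reference inhibitor for full effect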)). Conditions: ALDH inhibition qHTS; series mostly up to 56 µM; activity change, negative = inhibition: at the top concentration.

Point of comparison: `CCOC(=O)/C=C/c1cc(F)c(S(=O)(=O)N2CCN(S(=O)(=O)c3ccc4c(c3)OCCO4)CC2)cc1F`, “activity change, negative = inhibition” value 1.73%. Against it:
- O=S(=O)(NC1CCC(CNS(=O)(=O)c2c(F)cccc2F)CC1)c1ccc2c(c1)OCCO2 (configuration not stated) — lower, -1.26%
- COc1cc(Cl)ccc1C(=O)Nc1nc(-c2ccccc2)cs1 — lower, -7.08%
- Cc1ccc(C)c(-c2cc(C(F)(F)F)nn2-c2ccc(S(N)(=O)=O)cc2)c1 — lower, -9.72%
- Cc1cc(C)nc(NC(=S)N2CCN(c3nccc(C(F)(F)F)n3)CC2)c1 — higher, 7.06%
- COc1ccc(C2=Nn3c(nnc3-c3ccccc3Cl)SC2)cc1OC1CCCC1 — higher, 9.93%
- Brc1cnc2nc(SCc3ccncc3)[nH]c2c1 — higher, 5.29%
- CC(=O)Nc1sc2c(c1-c1nc3ccccc3s1)CCN(C(=O)OC(C)(C)C)C2 — higher, 7.35%
- Cc1ccc(S(=O)(=O)Nc2cccc(C(=O)Nc3nc(-c4ccccc4)cs3)c2)cc1 — lower, -2.03%
- O=C(CCc1ccccc1)Nc1cccc([S+](=O)([O-])Nc2ccccc2F)c1 — higher, 8.77%
- O=C1CCc2cc([S+](=O)([O-])NC3CCOCC3)ccc2N1 — lower, -3.08%
- Cc1cc(-c2nnc3n2CCCCC3)c(C)n1-c1ccc(C#N)cc1 — higher, 5.64%
- Cc1cc(C)nc(NC(=S)N2CCN(c3ccc(NS(C)(=O)=O)nn3)CC2)c1 — lower, 1.71%
- Cc1nc(NC2CCCCC2)c2nc(-c3ccccc3)n(CCN3CCCCC3)c2n1 — lower, 1.17%
- O=C(OCC#CCSc1nnc(-c2cc3ccccc3cc2O)o1)c1ccc(F)cc1 — higher, 16.4%
- CCOC(=O)C1CCN(C(=O)C2(NC(=O)Nc3ccccc3Cl)CCCCC2)CC1 — lower, 0.377%
- O=[S+]([O-])(c1c(F)cccc1F)N1CCN([S+](=O)([O-])c2c(F)c(F)c(F)c(F)c2F)CC1 — higher, 10%
- O=S(=O)(NCc1ccccc1F)c1ccc(O)c2ncccc12 — lower, -24.4%
- CC(=O)c1ccc(-c2csc3ncnc(Sc4nnnn4C)c23)cc1 — higher, 4.09%
- Cc1cc2c(s1)c1cnn(Cc3ccc(S(C)(=O)=O)cc3)c(=O)c1n2C — lower, -1.83%
- CC(C)(C)OC(=O)Cc1nnc(C(C(=O)OCc2ccccc2)c2ccccc2)o1 (configuration not stated) — higher, 5.38%
- Cc1cc2c(s1)c1cnn(Cc3ccc(Cl)cc3)c(=O)c1n2C — lower, -1.07%
- C=CCNc1oc(-c2cccc3ccccc23)nc1C#N — higher, 7.82%
- O=C(Nc1ccc(Br)c(Br)c1)Nc1cccc(-c2ccncc2)n1 — lower, -2.11%
- O=C1C[C@]23C=CCN4CCC5c6cc7c(cc6N1[C@@]5(CC2)C43)OCO7 (some centres not stated) — higher, 10.7%
- CC(=O)c1ccc(N2CCN(S(=O)(=O)c3ccc4c(c3)CC(C)N4C(C)=O)CC2)cc1 (configuration not stated) — lower, -13.9%
- CCCCn1cnc2cc(C(=O)N3CCCCC3)ccc21 — lower, 0%
- O=C(Nc1ccc(S(=O)(=O)Nc2nccs2)cc1)c1ccnc(-c2ccccc2)c1 — higher, 11.8%
- Cc1nc(CNc2ncnc3ccc(-c4sc(C)nc4C)cc23)cs1 — higher, 4.5%
- O=C(NCCCCN1CCN(c2cccc(Cl)c2Cl)CC1)c1cc2ccccc2s1 — lower, -0.119%
- O=C(Nc1ccc(S(=O)(=O)Nc2nccs2)cc1)c1ccnc2ccccc12 — higher, 6.91%
- COc1ccc([S+](=O)([O-])N2CCN([S+](=O)([O-])c3ccc4c(c3)OCCO4)CC2)c(OC)c1 — lower, 0.38%
- O=C(NCCc1ccc2c(c1)OCO2)c1cc2sccc2n1Cc1ccccc1 — higher, 6.34%
- CCCCNC(=S)NCCCN(Cc1ccc(Cl)c(Cl)c1)c1ccc(Br)cn1 — higher, 22.4%
- O=C1c2ccccc2C(=O)N1c1ccccc1O — lower, -30.3%
- Cc1cnc(-c2ccccc2C2CC2)nc1NCc1ccc(-c2cccnc2)cc1 — lower, -12.7%
- O=C(OCC#CCSc1nnc(-c2cccc3ccccc23)o1)c1cccc(C(F)(F)F)c1 — higher, 3.15%
- Cc1ccc(NS(=O)(=O)c2ccc3c(c2)CCC(=O)N3)cc1Cl — higher, 5.55%
- COc1ccc(CNc2nc(-c3ccccc3C(F)(F)F)nc3ccccc23)cc1 — lower, -13.5%

In the case of `COc1cc(OC)c(C(CC(=O)N2CC(C)CC(C)C2)c2ccc3c(c2)OCO3)c(OCC(N)=O)c1` (configuration not stated), the “activity change, negative = inhibition” value is reported as -18.7% [at 114 µM].
